KB-V1 MDR tox: kills drug-selected multidrug resistant KB-V1 cells. KB-V1 MDR cells viability, CellTiter-Glo, 72 h. Potency, µM (highest dose often 46.1 µM), actives largely listed as cytotoxic. 400,000 tested, 3.4% active; note: nearly all actives have a fitted effect of over 60% in size
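Following 72 h at 37 degrees C with compound, KB-V1 cell viability was read by CellTiter-Glo luminescence, medium being phenol-red-free DMEM plus 10% FBS; concentration-response parameters came from normalized, curve-fitted qHTS data.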
KB-3-1 cytotox: KB-3-1 parental cell cytotoxicity | KB-3-1 viability, CellTiter-Glo ATP luminescence, 72 h | Potency, µM (series often up to 46.1 µM), most hits filed as cytotoxic | 400,000 tested, 1.4% active | AID 1347075; note: nearly all actives have a fitted effect of over 60% in size
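KB-3-1 cells, DMEM (no phenol red) + 10% FBS; compound by pin transfer, 72 h, 37 °C. Readout: CellTiter-Glo luminescence after 10 min. Data normalized, curve-fitted.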
MCF10A rerep: DNA re-replication induction in MCF 10a cells. MCF 10A DNA re-replication, Hoechst nuclear intensity, 48 h. Potency, µM (top dose mostly 46.1 µM), usual class: activators. 350,000 tested, 2.9% active; note: nearly all actives have a fitted effect of over 50% in size
PINK1 modulator: changes PINK1 expression | PINK1 immunofluorescence, high-content cytometry, 24 h | 410,000 tested, 0.2% active | AID 624263 | Potency, µM (highest dose often 76.6 µM), actives largely listed as activators; active = well fitted activation curve with a large enough effect; inconclusive = small, poorly fitted or top-dose-only effect; cell line not stated here; note: nearly all actives have a fitted effect of over 65% in size
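Decision-based qHTS: stable cells, 24 h exposure to five compound concentrations, CCCP as control. Fixed cells stained for PINK1 plus nuclear, mitochondrial and cell markers, cytometer read.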
SW480 rereplic: inducers of DNA re-replication in SW480 colon cancer cells. Potency, µM (doses to about 46.1 µM), usual class: activators. SW480 DNA re-replication, Hoechst DNA content imaging, 48 h. 340,000 tested, 1.8% active; note: nearly all actives have a fitted effect of over 55% in size
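First, 250 cells per well were seeded. Next, compound or vehicle (23 nL) was pinned in, plates sat 48 hr at 37 C. Finally Hoechst was added for 40 min before fluorescence scanning.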
Each line names hits and unclear results; the compound was inactive in the other large screens. An excerpt weighted towards active compounds, which were near 6.7% of everything screened. Unless noted, calls come from the whole dose curve; as a rule, active = well fitted curve in the direction sought with a large enough effect; inconclusive = small, poorly fitted or top-dose-only effect, or another doubt; inactive = no such curve, though single readings can be large; an effect the other way counts as inactive or inconclusive.

Clc1cccc(OCCN2CCOCC2)c1	none
COc1ccc(NC(=O)c2sc3nc(C(F)(F)F)cc(C)c3c2N)cc1OC	PINK1 modulator 39.8µM (no result: MCF10A rerep, SW480 rereplic)
O=C(O)C1CCC(=O)N1Cc1ccc(F)cc1 (centres undefined)	MCF10A rerep 16.4µM
COC(=O)[C@@]1(Cc2ccc(F)cc2)[C@H]2c3cc(C(=O)N(C)C)n(Cc4cc(F)cc5c4OCOC5)c3C[C@H]2CN1C(=O)c1ccccc1	KB-V1 MDR tox inconclusive, KB-3-1 cytotox inconclusive (no result: MCF10A rerep, SW480 rereplic)
CN(C)S(=O)(=O)c1cccc(-c2nn(-c3ccccc3)cc2/C=C2\SC(=S)NC2=O)c1	KB-V1 MDR tox inconclusive, KB-3-1 cytotox inconclusive, MCF10A rerep inconclusive, PINK1 modulator inconclusive
N#CCCN(C(=O)Nc1ccccc1)C1CCCCC1	none
O=C(Nc1ccc2ccccc2c1)Nc1nnc(-c2ccccc2F)s1	KB-3-1 cytotox inconclusive (no result: MCF10A rerep, PINK1 modulator, SW480 rereplic)
CC(NCc1ccc(S(N)(=O)=O)cc1)C(=O)N1CCc2ccccc21 (centres undefined)	none
O=C(Cc1ccccc1[N+](=O)[O-])Nc1nccs1	SW480 rereplic 2.9µM
CN(C)S(=O)(=O)c1cccc(NC(=O)CCSc2ccc(Cl)cc2)c1	KB-V1 MDR tox 12µM, KB-3-1 cytotox inconclusive
CCn1c(=O)c2sccc2n2c(CCC(=O)N3CCN(c4ccc(C(C)=O)cc4)CC3)nnc12	KB-V1 MDR tox inconclusive (no result: MCF10A rerep, SW480 rereplic)
C[C@@H]1CCCCO[C@H](CN(C)Cc2ccc(C(F)(F)F)cc2)[C@H](C)CN([C@@H](C)CO)C(=O)c2cc(NC(=O)Cc3ccccc3)ccc2O1	KB-V1 MDR tox 26µM, KB-3-1 cytotox inconclusive (no result: MCF10A rerep, SW480 rereplic)
O=C(CN(c1ccc(Cl)cc1)S(=O)(=O)c1ccc(Cl)c([N+](=O)[O-])c1)NCCc1ccccc1	MCF10A rerep 3.7µM
O=C(N/N=C/c1ccc(N2CCCCC2)o1)c1ccccc1[N+](=O)[O-]	MCF10A rerep 5.8µM, SW480 rereplic 7.31µM
Cc1n(Cc2ccccc2)c2ccccc2[n+]1Cc1ccccc1	KB-3-1 cytotox 6.5µM
Cc1sc2nc3ccc(N4CCCCC4)nn3c(=O)c2c1C	KB-V1 MDR tox 9.2µM, PINK1 modulator inconclusive
COc1ccc2c(C(=O)NCc3ccc4c(c3)OCO4)c(-c3ccc(S(C)(=O)=O)cc3)sc2c1	SW480 rereplic 3.7µM
NS(=O)(=O)c1ccc(-c2ccc(/C=N/Nc3ccc(C(=O)O)cc3)o2)cc1	SW480 rereplic inconclusive
Cn1c(=O)c2c(nc(CN3CCN(c4ccccc4)CC3)n2Cc2ccccc2Cl)n(C)c1=O	KB-V1 MDR tox 8.2µM, KB-3-1 cytotox inconclusive, MCF10A rerep inconclusive, SW480 rereplic inconclusive
CC1CC(C)CN(CCCNC(=O)c2ccc3c(c2)N(Cc2ccccc2)C(=O)c2ccccc2S3=O)C1 (centres undefined)	MCF10A rerep 12µM, SW480 rereplic inconclusive
c1ccc(-c2nc(NCC3CCCO3)c3oc4ccccc4c3n2)cc1 (centres undefined)	KB-V1 MDR tox 3.66µM, MCF10A rerep inconclusive
O=c1[nH]nc(-c2ccc(NCCO)c([N+](=O)[O-])c2)c2ccccc12	none
CNC1=CN(O)C(c2ccccc2)=c2cc(Cl)ccc2=N1	none (no result: KB-V1 MDR tox, KB-3-1 cytotox, PINK1 modulator)
O=C(NNC1=C(C(=O)C(F)(F)F)CCC1)c1ccccc1O	KB-3-1 cytotox inconclusive, MCF10A rerep inconclusive, PINK1 modulator inconclusive
COc1cc(OC)cc(C(=O)N[C@H](C(=O)N2CCc3ccccc32)C(C)C)c1	KB-V1 MDR tox inconclusive, MCF10A rerep inconclusive, PINK1 modulator inconclusive, SW480 rereplic inconclusive
COc1ccc(OCCN2CCN(S(=O)(=O)c3ccccc3C#N)CC2)cc1	KB-V1 MDR tox inconclusive, KB-3-1 cytotox inconclusive
Cc1ccc([N+](=O)[O-])cc1-c1ccc(/C=N/NC(=O)c2cc3c(ccc4ccccc43)o2)o1	none
CC(=O)c1ccc(OCCCC(=O)Nc2cccc(S(=O)(=O)N(C)C)c2)cc1	KB-V1 MDR tox 13µM, KB-3-1 cytotox inconclusive
Cc1cccc(-c2noc(-c3ccc(N4CCN(C)CC4)c([N+](=O)[O-])c3)n2)c1	KB-3-1 cytotox 18µM (no result: MCF10A rerep, SW480 rereplic)
N=c1c(C(=O)NCC2CCCO2)cc2c(=O)n3ccccc3nc2n1Cc1ccc(F)cc1 (centres undefined)	MCF10A rerep 9.2µM, SW480 rereplic 18µM
Cc1ccc([C@H]2C[C@H](n3cc(C4CC4)nn3)[C@@H](O)CN2Cc2cccs2)cc1	KB-V1 MDR tox inconclusive (no result: MCF10A rerep, SW480 rereplic)
CCOC(=O)CSc1nc2c([nH]c3ccccc32)c(=O)n1-c1ccc(OC)cc1	none (no result: MCF10A rerep, SW480 rereplic)
O=C(N/N=C/c1ccccc1O)C(=O)N1CCCCCC1	KB-3-1 cytotox inconclusive, SW480 rereplic 5.8µM
Fc1ccc(Sc2nc(-c3ccccc3)nnc2C(F)(F)F)cc1	KB-3-1 cytotox 16µM, MCF10A rerep 3.7µM, SW480 rereplic inconclusive
CSCCC(NC(=O)c1ccco1)C(=O)Nc1ccc(C)cn1 (centres undefined)	none
COc1nc(-c2ccc(C)cc2)ccc1-c1noc(-c2cccnc2)n1	MCF10A rerep 21µM
Cc1nn(-c2nc3ccccc3[nH]2)c(=O)c2ccccc12	KB-V1 MDR tox 5.8µM, KB-3-1 cytotox 1.3µM
CC(=Nc1ccccc1)C1=C(O)C(Cc2ccc(O)cc2)NC1=O (centres undefined)	KB-V1 MDR tox inconclusive, KB-3-1 cytotox 0.21µM, MCF10A rerep 0.46µM, SW480 rereplic 0.13µM
Cc1ccc2c(c1)N(CC(=O)N(Cc1ccc3c(c1)OCO3)CC1CCCO1)C(=O)C(C)O2 (centres undefined)	KB-V1 MDR tox 8.2µM
Cc1ccccc1C(=O)NC(=S)NCCN1CCOCC1	none
CC(=O)n1cc(C(C[N+](=O)[O-])SCCN)c2ccccc21 (centres undefined)	KB-V1 MDR tox inconclusive, KB-3-1 cytotox inconclusive, MCF10A rerep 5.2µM, SW480 rereplic 6.5µM
COc1ccc(-c2cn3nc(SCC(=O)NC4CCCCC4)ccc3n2)cc1	MCF10A rerep 3.66µM, SW480 rereplic 8.2µM
COCCCNC(=O)Cn1cnc(C(=O)Nc2ccc(C)c(C)c2)n1	none
O=c1c2ccccc2nc(-c2ccoc2)n1CCc1ccccc1	KB-V1 MDR tox 12µM, KB-3-1 cytotox inconclusive, MCF10A rerep inconclusive
CN(C(=O)c1cccc(NC(=O)Cc2cccc(NC(=O)C3CCN(C(=O)C4CCCCC4)CC3)c2)c1)C1CCC1	MCF10A rerep 1.16µM
CCCCn1c(=N)n(CC(O)COc2cccc(C)c2)c2ccccc21 (centres undefined)	KB-V1 MDR tox 21µM, KB-3-1 cytotox 21µM, SW480 rereplic inconclusive
COc1cc(SC)ccc1C(=O)Nc1ccc(S(=O)(=O)Nc2nccc(C)n2)cc1	none (no result: MCF10A rerep, SW480 rereplic)
COc1cc2ccc(NC(C)=O)cc2cc1OC	none (no result: MCF10A rerep, SW480 rereplic)
O=C(C(=O)N1CCC(Cc2ccccc2)CC1)c1ccccc1Br	none (no result: MCF10A rerep, PINK1 modulator, SW480 rereplic)
COc1cc(/C=C2/C(=N)N3C=CSC3=NC2=O)ccc1OCCCOc1ccccc1C	none
CC(=O)OC1CC(c2cc(C(C)(C)C)c(O)c(C(C)(C)C)c2)=NO1 (centres undefined)	KB-V1 MDR tox inconclusive, MCF10A rerep inconclusive, SW480 rereplic 15µM
CCOc1ccc2[nH]c3c(N4CCc5ccccc5C4)ncnc3c2c1	KB-V1 MDR tox 12µM, KB-3-1 cytotox inconclusive, MCF10A rerep 9.2µM, SW480 rereplic inconclusive

From PubChem BioAssay
